# Literature values in PubChem BioAssay AID977610.
# The whole screen tested about 3,600 compounds, of which about 3,600 (100%) were called active. Cut-off not given; nearly all actives show Ki up to about 18000 µM. The set was probably picked from earlier hits. This is one part of the list. Numbered stars: 1 amine (or outer) side, 2 acyl side, 3 side chain; on linkers, the order of the positions; unused ones are H or OH. Starred links: 1 amine or outer side, 2 acyl side, 3 side chain; linkers in the order of their positions; H or OH if unused. Positions of bridges follow the written chain, without caps; N, C: chain ends. Bridge positions count the residues as written; N and C are the ends. Where a SMILES comes first, the peptide text is derived from it. Square brackets hold non-standard residues; d marks the D form. Residues, ends and D or L forms follow the SMILES beside them. Peptide text beside a SMILES is read from it. [ ]: non-standard residue; d: D form. The star is where a group is joined. X2 = CC[C@H](C)[C@H](N[*:1])c1cnnn1[C@@H](C)C(=O)[*:2]; X1 = C(CS[*:2])CN(CCCS[*:3])[*:1]; Orn(CH(NH2)2) = NC(N)NCCC[C@H](N)C(=O)O; Cbz = O=C(OCc1ccccc1)*; Dap = NC[C@H](N)C(=O)O; Nlys = NCCCCNCC(=O)O
# Test: PubChem AID 977610
# Details: PDB protein-ligand complexes, literature Ki
smiles,measurement,setting,value
CC(C)(C)C(=O)N[C@@H](C(=O)NO)c1ccc(-n2cccn2)cc1,Ki,"protein: M1 family aminopeptidase A-M1, PDB entry 4r5v",0.7 µM (active)
CCOC(=O)c1cc(C#N)c(N2CCC(C(=O)NS(=O)(=O)Cc3ccccc3)CC2)nc1C,Ki,"protein: P2Y12R, PDB entry 4ntj",0.0439 µM (active)
CC(C[P+](O)(O)O)C(=O)O (stereo not drawn),Ki,"protein: PHOSPHO-2-DEHYDRO-3-DEOXYHEPTONATE ALDOLASE DAH7PS, PDB entry 4uma",3.9 µM (active)
CC(C)C[C@H](NC(=O)OCc1ccccc1)C(=O)N[C@@H](Cc1ccccc1)C(=O)N[C@H](C=O)CCC(=O)N(C)C (Cbz-Leu-Phe-Glu(NMe2)-aldehyde),Ki,"protein: Genome polyprotein, PDB entry 4imz",0.12 µM (active)
CC(=O)NC[C@@H](C=O)NC(=O)[C@H](Cc1ccccc1)NC(=O)[C@H](CC(C)C)NC(=O)OCc1ccccc1 (Cbz-Leu-Phe-[Dap](Ac)-aldehyde),Ki,"protein: 3C-like protease, PDB entry 4imq",1.5 µM (active)
CC(C)C[C@H](NC(=O)[C@H](C)NC(=O)OCc1ccccc1)C(=O)N[C@@H](CCC(=O)N(C)C)C(=O)O (Cbz-Ala-Leu-Glu(NMe2)-OH),Ki,"protein: Genome polyprotein, PDB entry 4inh",0.56 µM (active)
COc1cc([C@@H]2Nc3ccc(C(N)N)cc3[C@H]3c4ccccc4C[C@H]32)c(-c2ccc(C(=O)O)cc2)cc1O,Ki,"protein: Factor VII, PDB entry 4ish",0.0019 µM (active)
CC(=O)N[C@H]1CNC[C@H](O)[C@@H](O)[C@@H]1O,Ki,"protein: Beta-hexosaminidase 1, PDB entry 4mss",0.4 µM (active)
COc1cc2c(c(OC)c1OC)-c1ccc(OC)c(=O)cc1[C@@H](NC(C)=O)CC2,Ki,"protein: Tubulin, PDB entry 4o2b",1.8 µM (active)
CC[C@H](C)[C@@H]1NC(=O)[C@@H]2CCCN2C(=O)[C@@H]2CCCN2C(=O)[C@H]([C@@H](C)CC)NC(=O)[C@H](CO)NC(=O)[C@H](CCCCN)NC(=O)[C@H]([C@@H](C)O)NC(=O)[C@@H]2CSSC[C@H](NC1=O)C(=O)N[C@@H](Cc1ccccc1)C(=O)N1CCC[C@H]1C(=O)N[C@@H](CC(=O)O)C(=O)NCC(=O)N[C@@H](CCCNC(N)N)C(=O)N2,Ki,"protein: bovine ?-trypsin, PDB entry 1sfi",0.0001 µM (active)
CC[C@H](C)[C@@H]1NC(=O)[C@@H]2CCCN2C(=O)[C@@H]2CCCN2C(=O)[C@H]([C@@H](C)CC)NC(=O)[C@H](CO)NC(=O)CN(CCCCN)C(=O)[C@H]([C@@H](C)O)NC(=O)[C@@H](NC(=O)[C@H](CCCNC(N)N)NC(=O)CN)CSSC[C@@H](C(=O)N[C@@H](Cc2ccccc2)C(=O)O)NC1=O (H-G[Orn(CH(NH2)2)]CT[Nlys]SIPPICF-OH; disulfide 3-11),Ki,"protein: Cationic trypsin, PDB entry 4hgc",0.0001 µM (active)
CC[C@H](C)[C@@H]1NC(=O)[C@H](C)n2cc(nn2)[C@@H]2CCCN2C(=O)[C@H]([C@@H](C)CC)NC(=O)[C@H](CO)NC(=O)[C@H](CCCCN)NC(=O)[C@H]([C@@H](C)O)NC(=O)[C@@H](NC(=O)[C@H](CCCNC(N)N)NC(=O)CN)CSSC[C@@H](C(=O)N[C@@H](Cc2ccccc2)C(=O)O)NC1=O (H-G[Orn(CH(NH2)2)]CTKSI[X1]ICF-OH; disulfide 3-10),Ki,"protein: bovine CATIONIC TRYPSIN, PDB entry 4abi",0.0063 µM (active)
NCCCC[C@@H]1NC(=O)[C@H](CCC(N)=O)NC(=O)[C@H](Cc2ccc(O)cc2)NC(=O)[C@@H](NC(=O)[C@H](Cc2cccc3ccccc23)NC(=O)[C@H](CCCNC(N)N)NC(=O)[C@@H](N)CCCNC(N)N)CSSC[C@@H](C(=O)N[C@@H](CCCNC(N)N)C(=O)NCC(=O)N2CCC[C@@H]2C(=O)O)NC(=O)[C@H](CCCNC(N)=O)NC(=O)[C@H](CCCNC(N)N)NC(=O)[C@H](Cc2ccc(O)cc2)NC(=O)[C@@H]2CCCN2C(=O)[C@H]2CCCN2C1=O,Ki,"protein: C-X-C chemokine receptor type 4, Lysozyme Chimera(CXCR4-3), PDB entry 3oe0",0.0025 µM (active)
CC[C@H](C)[C@@H]1NC(=O)[C@@H]2CCCN2C(=O)[C@H](C)n2nncc2[C@H]([C@@H](C)CC)NC(=O)[C@H](CO)NC(=O)[C@H](CCCCN)NC(=O)[C@H]([C@@H](C)O)NC(=O)[C@@H](NC(=O)[C@@H](N)CCCNC(N)N)CSSC[C@@H](C(=O)N[C@@H](Cc2ccccc2)C(=O)O)NC1=O (H-[Orn(CH(NH2)2)]CTKS[X2]PICF-OH; disulfide 2-9),Ki,"protein: bovine CATIONIC TRYPSIN, PDB entry 4abj",0.034 µM (active)
NC(=O)[C@H](CCC(=O)O)NC(=O)[C@H](CCC(=O)O)NC(=O)[C@H](Cc1cc(-c2ccccc2)no1)C[P+](O)(O)c1ccc(Br)cc1,Ki,"protein: Macrophage metalloelastase (F171D mutation), PDB entry 4gr3",0.0155 µM (active)
NC(=O)[C@H](CCC(=O)O)NC(=O)[C@H](CCC(=O)O)NC(=O)[C@H](Cc1cc(-c2ccc(-c3cccc(Cl)c3)cc2)no1)C[P+](O)(O)c1ccc(Br)cc1,Ki,"protein: Macrophage metalloelastase (F171D mutation), PDB entry 4gql",0.00026 µM (active)
OC[C@]1(F)OC[C@H](O)[C@@H](O)[C@@H]1O,Ki,"protein: ALPHA-1,4-GLUCAN LYASE ISOZYME 1, PDB entry 4amw",28300 µM (active)
OC[C@@]1(F)OC[C@H](O)[C@@H](O)[C@@H]1O,Ki,"protein: ALPHA-1,4-GLUCAN LYASE ISOZYME 1, PDB entry 4amx",6500 µM (active)
NC1NN=C(S(N)(=O)=O)S1 (stereo not drawn),Ki,"protein: human carbonic anhydrase II, PDB entry 2hnc",0.06 µM (active)
C[C@@H]1C[C@H]2[C@@H]3CCC4=CC(=O)C=C[C@]4(C)[C@@]3(Cl)[C@@H](O)C[C@]2(C)[C@@]1(OC(=O)c1ccco1)C(O)CCl (stereo partly drawn),Ki,"protein: Glucocorticoid receptor GR LBD, PDB entry 4p6w",0.0007 µM (active)
Nc1[nH]c(N)c2ccccc12,Ki,"protein: PDE10A2, PDB entry 4llj",380 µM (active)
CNC(=O)CN[C@@H](C(=O)N1CC[C@H]1C(=O)NCc1ccc(C(N)N)cc1)C1CCCCC1,Ki,"protein: THROMBIN, PDB entry 4ban",0.00243 µM (active)
CCCNC(=O)CN[C@@H](C(=O)N1CC[C@H]1C(=O)NCc1ccc(C(N)N)cc1)C1CCCCC1,Ki,"protein: THROMBIN, PDB entry 4bak",0.00122 µM (active)
CCNC(=O)CN[C@@H](C(=O)N1CC[C@H]1C(=O)NCc1ccc(C(N)N)cc1)C1CCCCC1,Ki,"protein: THROMBIN, PDB entry 4baq",0.00098 µM (active)
CC[C@H](C)[C@H](NC(C)=O)C(=O)N[C@@H](Cc1ccc(O)cc1)C(=O)N[C@@H](Cc1ccc(O)cc1)[P+](O)(O)O,Ki,"protein: Human angiotenisn converting enzyme N-domain, PDB entry 4bzs",0.075 µM (active)
O=C(N[C@@H](Cc1ccccc1)[P+](O)(O)C[C@@H](Cc1cc(-c2ccccc2)no1)C(=O)N[C@@H](Cc1ccc(O)cc1)C(=O)O)OCc1ccccc1,Ki,"protein: ANGIOTENSIN-CONVERTING ENZYME N-DOMAIN, PDB entry 4ca6",0.18 µM (active)
same,Ki,"protein: ANGIOTENSIN-CONVERTING ENZYME, PDB entry 4ca5",0.00041 µM (active)
same,Ki,"protein: ANGIOTENSIN-CONVERTING ENZYME, PDB entry 4ca7",0.044 µM (active)
O=C(N[C@@H](Cc1ccccc1)[P+](O)(O)C[C@H](Cc1cc(-c2ccccc2)no1)C(=O)N[C@@H](Cc1ccc(O)cc1)C(=O)O)OCc1ccccc1,Ki,"protein: ANGIOTENSIN-CONVERTING ENZYME, PDB entry 4ca8",0.21 µM (active)
CC(C)C[C@H](NC(=O)[C@@H]1CSSC[C@H]2C[C@H](NC(=O)CN)C(=O)N[C@@H](C)C(=O)N[C@@H](CC(C)C)C(=O)NCC(=O)N[C@@H](CCCN=C(N)N)C(=O)NCC(=O)N[C@@H](CSS2)C(=O)N[C@@H](CCC(=O)O)C(=O)N[C@@H](CC(N)=O)C(=O)N[C@@H](Cc2cnc[nH]2)C(=O)N[C@@H](CCCN=C(N)N)C(=O)N1)C(N)=O,Ki,"protein: Urokinase-type plasminogen activator, PDB entry 4os5",23.7 µM (active)
CC(C)C[C@H](NC(=O)[C@@H]1CSS[C@H]2CSSC[C@H](NC(=O)CNC(=O)[C@H](CCCN=C(N)N)NC(=O)CNC(=O)[C@H](CC(C)C)NC(=O)[C@H](C)NC(=O)[C@@H](NC(=O)CN)C2)C(=O)N[C@@H](CCC(=O)O)C(=O)N[C@@H](CC(N)=O)C(=O)N[C@@H](Cc2cnc[nH]2)C(=O)N[C@@H](CCCN=C(N)N)C(=O)N1)C(N)=O,Ki,"protein: Urokinase-type plasminogen activator, PDB entry 4os4",13.6 µM (active)
CC(C)C[C@H](NC(=O)[C@@H]1CSS[C@@H]2CSSC[C@H](NC(=O)CNC(=O)[C@H](CCCN=C(N)N)NC(=O)CNC(=O)[C@H](CC(C)C)NC(=O)[C@H](C)NC(=O)[C@@H](NC(=O)CN)C2)C(=O)N[C@@H](CCC(=O)O)C(=O)N[C@@H](CC(N)=O)C(=O)N[C@@H](Cc2cnc[nH]2)C(=O)N[C@@H](CCCN=C(N)N)C(=O)N1)C(N)=O,Ki,"protein: Urokinase-type plasminogen activator, PDB entry 4os1",2.5 µM (active)
CC(C)C[C@H](NC(=O)[C@@H]1CSSCCCN2CCCSSC[C@H](NC(=O)CNC(=O)[C@H](CCCN=C(N)N)NC(=O)CNC(=O)[C@H](CC(C)C)NC(=O)[C@H](C)NC(=O)[C@@H](NC(=O)CN)CC2=O)C(=O)N[C@@H](CCC(=O)O)C(=O)N[C@@H](CC(N)=O)C(=O)N[C@@H](Cc2cnc[nH]2)C(=O)N[C@@H](CCCN=C(N)N)C(=O)N1)C(N)=O (H-GDALGRGCENHRCL-NH2; linker 2-8-13 via X1),Ki,"protein: Urokinase-type plasminogen activator, PDB entry 4os7",24 µM (active)
